# The list is not random: actives were taken first. Their share in the collection is about 1.8%.
# TrxR1 inh – blocks rat thioredoxin reductase 1; AID 588453; 390,000 tested, 1% active; Potency, µM (series often up to 114 µM), for inactives: top-dose activity change, negative = inhibition, actives largely listed as inhibitors; recombinant rTrxR1, NADPH fluorescence consumption, selenite substrate; also: % is scaled to controls: 0 for no effect and ±100 for the full control effect; nearly all actives have a fitted effect of over 65% in size
#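 Rat TrxR1 (90 nM in the dispensed reagent) was pre-reduced with 400 uM NADPH for 5 min at room temperature, then incubated with compound for 15 min. After 400 uM selenite was added, NADPH fluorescence (Ex 340/Em 450 nm) was followed for 8 min.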
# VDR inh – blocks the human vitamin D receptor | Potency, µM, without a hit: max response, negative = inhibition, hits mostly inhibitors | P11473 | AID 504847 | VDR-SRC2-3 peptide fluorescence polarization, 2 h | 400,000 tested, 0.93% active; also: % is scaled to controls: 0 for no effect and ±100 for the full control effect
# Target sequence (P11473 whole entry, looked up): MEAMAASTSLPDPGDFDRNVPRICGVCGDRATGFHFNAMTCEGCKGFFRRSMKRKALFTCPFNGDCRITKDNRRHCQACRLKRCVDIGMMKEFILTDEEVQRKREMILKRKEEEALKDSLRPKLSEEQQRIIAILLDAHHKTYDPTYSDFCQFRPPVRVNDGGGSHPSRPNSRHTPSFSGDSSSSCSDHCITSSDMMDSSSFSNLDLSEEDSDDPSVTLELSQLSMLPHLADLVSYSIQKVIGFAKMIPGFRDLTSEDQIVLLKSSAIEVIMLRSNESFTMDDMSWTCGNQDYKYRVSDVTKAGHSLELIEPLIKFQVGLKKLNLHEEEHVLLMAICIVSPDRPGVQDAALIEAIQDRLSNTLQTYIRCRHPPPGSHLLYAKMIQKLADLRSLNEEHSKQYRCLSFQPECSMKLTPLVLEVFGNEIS
#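 Signal is fluorescence polarization, reporting how far test compounds block the interaction of VDR with the SRC2-3 coregulator peptide after a 2 h room-temperature incubation.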
# Vif-A3F inh – blocks the Vif interaction with APOBEC3F; 390,000 tested, 0.2% active; Potency, µM (top dose mostly 46.1 µM), inactives show at the highest dose activity, negative = active; AID 602313; HeLa A3F-eYFP + Vif (tagged APOBEC3F with the HIV-1 protein that degrades it), YFP fluorescence increase; also: % of control where 0% means no effect; nearly all actives have a fitted effect of over 65% in size
#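 Fluorescence increase (Ex 488/Em 500-530) after overnight compound treatment at 37 deg C flags inhibition of Vif-driven A3F-eYFP loss in stable HeLa A3F-eYFP/Vif cells seeded overnight beforehand.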
# Vif-A3G inh – inhibitors of Vif-APOBEC3G interaction. Q9HC16. HeLa A3G-eYFP + Vif (tagged APOBEC3G with the HIV-1 protein that degrades it), YFP fluorescence, overnight. Potency, µM (top dose mostly 46.1 µM), without a hit: top-dose activity, negative = active, usual class: inhibitors. 410,000 tested, 0.076% active; also: % is scaled to controls: 0 for no effect and ±100 for the full control effect; nearly all actives have a fitted effect of over 60% in size
#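 HeLa cells stably expressing Vif and C-terminally eYFP-tagged A3G, seeded overnight at 37 deg C, then exposed to compound by pintool overnight at 37 deg C. Rise in yellow fluorescence (Ex 488/Em 500-530, Acumen) marks blocked Vif-driven A3G degradation.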
# TrxR1 substrate – substrates of rat thioredoxin reductase 1. 390,000 tested, 0.01% active. O89049. purified TrxR1 substrate turnover, NADPH consumption readout. Potency, µM (highest dose often 114 µM), for inactives: at the top dose activity change, negative = substrate turnover; also: % is scaled to controls: 0 for no effect and ±100 for the full control effect; nearly all actives have a fitted effect of over 50% in size
#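 Rat TrxR1, dispensed at 90 nM, was prereduced with 400 uM NADPH (final) for 5 min at ~22 deg C, then incubated with compound 15 min before 400 uM selenite. A first-read NADPH fluorescence drop versus no-compound background flagged substrates.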
# An asterisk follows results filed as active; ? = inconclusive; nt = no result shown; ! = a repeat was not active; [ ] = remark or other dose. Calls follow the shape of the dose curve; as a rule, active = well fitted curve in the direction sought with a large enough effect; inconclusive = small, poorly fitted or top-dose-only effect, or another doubt; inactive = no such curve, though single readings can be large; an effect the other way counts as inactive or inconclusive. Potency is read from the fitted curve at half-maximal effect.
SMILES,TrxR1 inh,VDR inh,Vif-A3F inh,Vif-A3G inh,TrxR1 substrate
COc1ccc(C2C(C#N)=C(N)Oc3cc(C)n(Cc4ccco4)c(=O)c32)cc1 (centres undefined),3.16µM*,?,5.4%,-4.2%,1.1%
COC(=O)[C@@H]1[C@H]2SC(C)(C)[C@H](C(=O)OC)N2C(=O)N1Cc1cc2ccccc2n1S(=O)(=O)c1ccccc1,12.0%,nt,nt,-4.0%,-8.2%
O=C(Nc1cc(C(F)(F)F)ccc1-n1cncn1)c1ccc([N+](=O)[O-])o1,-28.1%,2.8%,12.6µM*,?,-0.9%
COc1ccc(/C=C2/CCC(CN3CCOCC3)C2=O)cc1 (centres undefined),1.58µM*,?,-14.4%,-12.5%,9.2%[11.4 µM]
CC(C)OC(=O)CN1C(=O)S/C(=C/c2ccc(N3CCCCC3)o2)C1=O,?,-84.4%,?,?,-1.2%
BrC(=C\c1ccccc1)/C=N/Nc1ccc2nncn2n1,17.8µM*,-19.1%,-12.9%,-19.3%,-10.2%
Cc1ccc(C(=O)C=Cc2cccc(C)c2)cc1,-17.4%,?,-0.6%,-11.5%,-4.7%
CC(=O)Nc1nc(C)c(-c2csc(Nc3cccc(C(C)=O)c3)n2)s1,10.1%,-12.9%,5.3%,-19.1%,-2.7%
N#CC(C#N)=Cc1cn(-c2ncc(C(F)(F)F)cc2Cl)c2ccccc12,15.8µM*,?,0.8%,7.9%,-15.0%[57.1 µM]
O=C(Oc1ccc([N+](=O)[O-])cc1)c1cncc(Br)c1,17.8µM*,?,-20.3%,1.1%,3.5%
Cc1ccccc1N(C)C(=O)c1noc2c1COc1ccccc1-2,2.6%,10.5%,7.5%,3.7%,1.7%
Cc1ccc(NC(=O)c2cc3c([nH]c2=O)CC(C)(C)CC3=O)cc1,37.0%[0.0914 µM],nt,nt,4.3%,2.7%
Cc1cccc(NC(=O)c2oc3ccc(S(=O)(=O)N4CCC5(CC4)OCCO5)cc3c2C)c1C,3.1%[57.1 µM],4.5%,7.5%,-21.7%,-0.4%[57.1 µM]
O=C(O)C(Cc1ccccc1)N1C(=O)/C(=C/C=C/c2ccco2)SC1=S (centres undefined),20µM*,52.7%,-5.0%,3.4%,-13.8%
O=C(O)CCc1ccc(-c2cccs2)n1-c1ccc(C(=O)O)cc1,70.8µM*,-29.3%,-11.4%,0.1%,5.7%
CN(C)CCC(=O)C(Cc1ccccc1)c1ccccc1 (centres undefined),0.251µM*,44.7µM*,14.6%,?,0.1%
CN1CC(O)C2=CC(=O)C(=O)C=C21 (centres undefined),nt,11.2µM*,nt,nt,nt
CC(O)CNC(=O)C(=O)Nc1c2c(nn1-c1ccc(Cl)cc1)CSC2 (centres undefined),25.1%[57.1 µM],7.8%,0.2%,-6.5%,5.3%[57.1 µM]
Cc1cc(O)c(C(C)C)cc1N=Cc1ccc([N+](=O)[O-])cc1,?,50.1µM*,8.9%,-0.5%,-19.7%
O=C(O)c1ccc(-c2ccc(-c3ccccc3)cc2)o1,nt,89.1µM*,nt,nt,nt
N[C@@H](CCC(=O)N[C@@H](CSN=O)C(=O)NCC(=O)O)C(=O)O,-11.5%,-27.6%,-2.5%,2.3%,3.3%
O=c1[nH]c(NCc2ccco2)nnc1Cc1ccccc1Cl,31.2%,-9.9%,nt,12.6µM*,13.4%
O=C(CCNc1cccc(F)c1)c1cc2ccccc2o1,7.94µM*,?,-14.8%,-12.4%,1.3%
CO/N=C/c1ccc(Oc2ccc(C)cc2)c([N+](=O)[O-])c1,29.3%[57.1 µM],28.2µM*,1.0%,-0.3%,-0.8%[57.1 µM]
Cc1coc2cc3oc(=O)c(CC(=O)NCc4ccccc4)c(C)c3cc12,20.7%,11.7%,-6.5%,?,12.6%
SMILES,TrxR1 inh,VDR inh,Vif-A3F inh,Vif-A3G inh,TrxR1 substrate
Cc1sc2nc[nH]c(=S)c2c1-c1ccccc1,?,89.1µM*,-8.7%,0.8%,7.3%[57.1 µM]
O=C(CN1C(=O)COc2ccc(S(=O)(=O)N3CCCCCC3)cc21)NCCc1ccccc1,17.8%,-4.3%,6.3%,-3.7%,0.4%
O=[N+]([O-])C(/C=C(\Cl)[N+](=O)[O-])=C1N(Cc2ccc(Cl)nc2)CCN1Cc1ccc(Cl)nc1,1.78µM*,-9.0%,-5.3%,-15.7%,-9.5%
CC[C@@H]1C(c2cccc(C)c2)=NN(c2ccc(Br)cc2)[C@H]1C(=O)N1CCOC1=O,nt,-1.8%,nt,nt,nt
COC(=O)c1cccc(-c2ccc(C(c3c(C)[nH][nH]c3=O)c3c(C)[nH][nH]c3=O)o2)c1,4.7%[57.1 µM],-26.9%,-1.4%,-7.5%,-1.3%[57.1 µM]
O=C(CCS(=O)(=O)c1nc(-c2ccc3c(c2)OCO3)cc(C(F)(F)F)n1)Nc1ccccc1F,?,39.8µM*,-6.6%,-24.9%,16.3%
Cc1nc(N)nc(N/N=C/c2c(F)cccc2Cl)n1,27.6%[57.1 µM],-1.3%,-19.1%,0.4%,-17.0%[57.1 µM]
COc1ccccc1-c1nn2c(C3COc4ccccc4O3)nnc2s1 (centres undefined),-6.8%,70.8µM*,-3.1%,-0.1%,4.6%
COc1ccccc1N1CCN(C(=O)c2ccc(Nc3nc4ccccc4n4nnnc34)cc2)CC1,2.8%,-1.6%,?,-8.3%,-0.1%
C=CCn1c(SCC(=O)NCCOC)nc2scc(-c3ccco3)c2c1=O,44.7µM*,-8.9%,2.4%,-0.7%,-2.2%
COc1cc2nc(N3CCOCC3)nc(NC3CCN(Cc4ccccc4)CC3)c2cc1OC,-34.2%,nt,nt,nt,31.2%
CCNc1nc(NCC)nc(-n2cc(C(=O)c3cc(Cl)ccc3O)cn2)n1,11.3%,3.3%,nt,-1.9%,3.4%
CCN(CC)CCN1C(=O)C(O)=C(C(=O)c2cccs2)C1c1ccc(C)o1 (centres undefined),15.8µM*,0.7%,-7.0%,2.6%,2.8%[57.1 µM]
COc1cc(/C=C2/SC(=Nc3ccc(O)cc3)NC2=O)ccc1O,-10.5%,-6.6%,25.1µM*,?,-1.2%
CCN(CC)CC(C)(C)C(=O)/C=C/c1ccc(/C=C/C(=O)C(C)(C)CN(CC)CC)cc1,2µM*,?,7.4%,?,-11.3%
O=C(/C=C/c1cccs1)c1cc(Cl)ccc1O,10.7%,?,-15.2%,-5.8%,6.7%
Cn1c(=O)c2c(nc(NCc3ccccc3)n2Cc2ccc(Cl)c(Cl)c2)n(C)c1=O,14.6%,-14.5%,0.8%,-12.0%,4.5%
CCOc1cc(CNc2ccc(O)cc2)cc(Br)c1OCc1ccccc1F,?,79.4µM*,-4.4%,-10.2%,-4.2%
COc1cc(NC(=O)CCCOc2cc(=O)n(C)c3ccccc23)cc(OC)c1OC,-17.2%,1.0%,1.8%,5.1%,-12.1%
Cc1cccc2c1N(CCCOc1ccc(C(C)(C)C)cc1)C(=O)C2=O,6.8%,39.8µM*,-8.7%,-12.5%,-9.9%
CCOC(=O)C(=O)Nc1nccs1,14.0%,3.9%,-7.2%,1.3%,-1.4%
O=C(c1ccc2nc(-c3ccco3)c(-c3ccco3)nc2c1)N1CCN(c2ncccn2)CC1,12.6µM*,-7.2%,-14.0%,-6.3%,5.4%
O=C(NC1CC1)c1cc(-c2ccco2)nc2ccccc12,-4.2%,-11.3%,1.2%,-1.8%,353.1%
O=C(Nc1ccc(N2CCOCC2)cc1)c1ccc2nc(-c3ccco3)c(-c3ccco3)nc2c1,-20.1%,13.0%,-7.1%,-2.3%,1.5%[57.1 µM]

# Screens: PubChem, National Center for Advancing Translational Sciences (NCATS)
